# From PubChem BioAssay
# Hits are enriched below; roughly 2.8% of the tested compounds scored in any of these assays.
# Shn3 inh set2: reduction of Shn3 3'UTR firefly luciferase signal, primary screen, Schnurri-3 inhibitor project, cell-based, Clone20 osteoblasts, set 2; inhibition, % at 12.5 µM; AID 588674, 2011; Clone20 osteoblast Shn3 3'UTR firefly luciferase, 24 h; 360,000 compounds, 0.52% hits;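 active = mean inhibition of at least 75% with every replicate also reaching 75%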;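 also: 0% = median of neutral control wells and 100% = pilot-screen positive control compound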
# LMP1 NFkB inh: EBV LMP1-driven NF-kappaB luciferase reporter inhibitors, primary screen, cell-based, luminescence, single point; LMP1-induced NF-kappaB luciferase reporter cells; inhibition, % at 12.5 µM; 350,000 compounds, 0.69% hits; AID 504558, 2011; in the data active = inhibition above about 41%;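 also: 0% = neutral control wells and 100% = reference inhibitor control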
# Peg3 prom inh: Peg3 promoter-driven luciferase inhibitors, primary screen, cell-based, HeLa, luciferase luminescence. HeLa PEG-Prom luciferase reporter, overnight. inhibition, % at 20 µM. 360,000 compounds, 1.7% hits. AID 588405, 2011;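 active = inhibition of at least 50% at 20 µM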
# PAX8 reporter: inhibitors of PAX8-driven TPO luciferase reporter, primary screen, RMG-I cells, single concentration; SteadyGlo, 24 h; inhibition, % at 12.6 µM; 360,000 compounds, 1.2% hits; AID 652154, 2013;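 active = mean replicate inhibition at least 60% with every replicate also reaching 60%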;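 also: luciferase light reporting Pax8 driven TPO promoter activity; plate controls were median of neutral control wells for no effect and mitoxantrone controls for full effect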
# TRPM1 prom inh: inhibitors of MITF-dependent TRPM1 promoter reporter, primary screen, cell-based, SK-MEL-5, single point, luciferase; SK-MEL-5 TRPM1 promoter luciferase, 24 h; inhibition, % at 12.5 µM; 330,000 compounds, 0.83% hits; AID 488899, 2010;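 active = mean inhibition across replicates of 60% or more, whatever share of single replicates reaches that level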
# HIF-2a block: HIF-2a reporter inhibitors, primary screen, luminescence, 786-0 RCC cells | 786-0 RCC cells HIF-2a reporter, luciferase luminescence, overnight | inhibition, % at 18.8 µM | 360,000 compounds, 0.72% hits | AID 624352, 2012;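 active = inhibition of the luminescence signal of 40% or more relative to plate controls, in a single-dose primary screen at 18.75 µM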
# Numbers without * were called inactive; ? = inconclusive; . = no result given; ! = a repeat was not active.
SMILES,Shn3 inh set2,LMP1 NFkB inh,Peg3 prom inh,PAX8 reporter,TRPM1 prom inh,HIF-2a block
O=c1[nH]c(Nc2ccccc2Cl)cc2ccccc12,-32,-7,-136,-24,-7,-114
O=C(Nc1cc(S(=O)(=O)N2CCOCC2)ccc1Cl)c1ccncc1,-18,69*,2,-16,3,3
C[C@H](CO)N1C[C@H](C)[C@@H](CN(C)Cc2ccc(-c3ccccc3)cc2)Oc2cc(C#C[C@@H](C)O)ccc2S1(=O)=O,.,.,.,74*,.,.
COc1cccc(CNC(=O)[C@@H]2[C@@H](CO)[C@@H]3Cn4c(ccc(-c5cccnc5)c4=O)[C@H]2N3C(C)=O)c1,.,.,.,-7,.,.
CN(C)c1cc[n+](CC(=O)Nc2ccc(Cl)c([N+](=O)[O-])c2)cc1,8,-13,7,63*,4,14
Cc1onc(-c2ccccc2Cl)c1C(=O)N1CCC(C(N)=O)CC1,-5,-7,-5,-2,-13,13
COc1ccc2c3c([nH]c2c1)[C@H](CO)N(S(C)(=O)=O)CC31CN(CC2CCOCC2)C1,.,.,.,-7,.,.
O=c1c2ccccc2nc(-c2ccco2)n1Cc1ccccc1,-78,-13,-238,.,-101,-210
COc1ccc(CNC(=O)Nc2nc(C(N)CCc3ccccc3)cs2)cc1 (stereo not given),0,.,88*,5,.,13
O=C1C(=O)c2cccnc2-c2ncccc21,95*,.,102*,107*,.,90*
Cc1cccc(-n2c(=O)[nH]c3c(C(N)=O)nc(-c4ccccc4Cl)nc32)c1,20,2,28,37,-6,14
COc1ccc(C(=O)Nc2ccc3ncccc3c2)cc1,7,2,-51,27,16,-49
O=C(NCCC1=CCCCC1)c1cc(-c2ccccn2)nc2ccccc12,-2,-12,2,6,2,18
CCN(CC)CCn1c(=N)n(CC(=O)c2ccc(Br)s2)c2ccccc21,-13,.,80*,25,.,8
CO[C@H]1CN(C)C(=O)c2cc(NC(=O)C3CCC3)ccc2OC[C@@H](C)N(C(=O)NC(C)C)C[C@@H]1C,.,.,.,5,.,.
CCN(CC)CCCNC(=O)c1[nH]c2ccccc2c1Sc1ccc(Cl)cc1,-6,-4,65*,3,16,23
Cc1cccc(CN2C(=O)/C(=C\c3ccc(C(=O)NCCCN4CCN(C)CC4)cc3)Oc3ccccc32)c1,12,-1,87*,?,94*,3
CC1=NN(c2ccc(C)c(C)c2)C(=O)/C1=C\C=C\c1ccc([N+](=O)[O-])o1,95*,23,88*,70*,84*,-1
CN1C(=O)c2cc(NS(=O)(=O)c3ccc(Cl)cc3)ccc2OC[C@@H]2O[C@H](CC(=O)N3CCc4ccccc4C3)CC[C@@H]21,.,.,.,61*,.,.
COc1cc(-c2cc(NC(C)=O)c3ncc(-c4cc(OC)c(OC)c(OC)c4)n3c2)cc(OC)c1OC,9,.,52*,8,.,-84
COc1ccc(CC(=O)Nc2cccc(-c3nnc(-c4cccc(C)c4)o3)c2)cc1OC,74,16,-56,.,-8,-82
COc1cc2c(cc1NC(=O)COC(=O)C(CCSC)NC(=O)c1ccccc1Cl)oc1ccccc12 (stereo not given),-98,-16,-149,62*,-27,-102
CN1CCCCc2c1nc1ccccc1c2N (tested in a mixture with another compound),20,-7,5,.,11,0
CN1[C@@H]2c3ccc(-c4ccncc4)c(=O)n3C[C@H]1[C@H](CO)[C@H]2C(=O)N1CCC(Cc2ccccc2)CC1,.,.,.,2,.,.
COc1ccc(NCC(O)COc2ccc(C(C)(C)C)cc2)cc1 (stereo not given),25,43*,-3,-6,8,-29
SMILES,Shn3 inh set2,LMP1 NFkB inh,Peg3 prom inh,PAX8 reporter,TRPM1 prom inh,HIF-2a block
CCC(=O)N1CCN(c2nc(CC)nc3sc4c(c23)CCCC4)CC1,-5,-1,3,14,3,14
COc1cc(Nc2ccccn2)cc(C(=O)Nc2cccc(C(F)(F)F)c2)c1,35,-2,81*!,19,14,-90
COc1cc(C(=O)Oc2ccccc2/C=N/NC(=O)c2ccc(Cl)cc2)cc(OC)c1OC,41,0,-92,-24,0,-185
C[C@@H]1CCCCO[C@H](CN(C)Cc2ccc(C(F)(F)F)cc2)[C@H](C)CN([C@@H](C)CO)C(=O)c2cc(NC(=O)Nc3ccc4c(c3)OCO4)ccc2O1,.,.,.,84*,.,.
C[C@H]1CN([C@@H](C)CO)C(=O)c2cc(NC(=O)CCN3CCOCC3)ccc2O[C@@H]1CN(C)S(C)(=O)=O,.,.,.,-27,.,.
O=C(O)/C=C/c1ccc(Cn2ccnc2)cc1,-6,60*!,8,-31,0,3
Cc1cc(C(=O)COC(=O)C2=NNC(=O)CC2)c(C)n1-c1ccccc1,5,0,-18,.,31,10
CCN(CC(=O)Nc1ccc(NC(C)=O)cc1)C(=O)/C=C/c1cn(-c2ccccc2)nc1-c1cccs1,6,-2,-1,-6,-24,-72
C[C@H](CO)N1C[C@H](C)[C@H](CN(C)CC2CC2)Oc2cc(C#Cc3cccc(F)c3)ccc2S1(=O)=O,.,.,.,8,.,.
CCO[C@H]1OC(C(=O)N2CCN(Cc3ccccc3)CC2)=C[C@@H](c2ccc(C(F)(F)F)cc2)[C@@H]1CCCO,5,2,16,90*,1,17
CCO[C@H]1OC(C(=O)N2CCN(Cc3ccccc3)CC2)=C[C@@H](c2ccccc2)[C@@H]1CCCO,-45,2,-1,-4,3,7
Cc1ccc(C(C)C)c(OCc2nn(CC(=O)c3ccc(OC(F)F)cc3)c3[n+]2CCCCC3)c1,39,11,105*,.,102*,4
C[C@@H]1CN([C@H](C)CO)C(=O)c2cc(C#CCN(C)C)cnc2O[C@H]1CN(C)C(=O)c1cnccn1,.,.,.,-2,.,.
C=CCn1c(O)c(C2=c3ccccc3=NC2=O)c2ccccc21,71,40,49,-18,21,45*
Cc1noc(C)c1NC(=O)Nc1ccc2c(c1)CC(=O)N([C@H](C)CO)C[C@@H](C)[C@@H](CN(C)Cc1ccc3c(c1)OCO3)O2,.,.,.,11,.,.
CC(C)NC(=O)N[C@@H]1CC[C@H](CCn2cc(-c3ccc(F)cc3)nn2)O[C@@H]1CO,.,.,.,1,.,.
Cc1noc(C)c1S(=O)(=O)Nc1ccc2c(c1)C(=O)N([C@@H](C)CO)C[C@H](C)[C@H](CN(C)C(=O)Nc1ccc(F)cc1)OCCCC[C@H](C)O2,.,.,.,4,.,.
CCOC(=O)c1c(N)n(CCOC(=O)c2cccs2)c2nc3ccccc3nc12,3,11,-16,.,-4,-6
C[C@H](CO)N1C[C@H](C)[C@H](CN(C)Cc2ccccc2)Oc2ncc(C#CCc3ccccc3)cc2C1=O,.,.,.,8,.,.
CCOC(=O)c1sc(NC(=O)CCN2CCN(C)CC2)c(C(=O)OCC)c1C,-10,-5,84*,3,29,-17
C[C@H](NC(=O)C[C@@H]1CC[C@H](NC(=O)c2cccnc2)[C@@H](CO)O1)c1ccccc1,.,.,.,1,.,.
COc1ccc(OC)c(C(=O)/C=C/c2cccnc2)c1,-19,13,75*,72*,2,39
C[C@@H]1CCCCO[C@H](CN(C)Cc2ccc3c(c2)OCO3)[C@H](C)CN([C@@H](C)CO)C(=O)c2cc(NC(=O)Nc3ccc(C(F)(F)F)cc3)ccc2O1,.,.,.,63*,.,.
